These results are taken from PubChem BioAssay (NCATS).

Results filed as inconclusive are left out. Entries that show only a call come without a potency. Active and inactive are the calls of the source. Calls follow the shape of the dose curve; as a rule, active = well fitted inhibition curve with a large enough effect; inconclusive = small, poorly fitted or top-dose-only effect; inactive = flat fitted curve, though single readings scatter. Numbered stars: 1 amine (or outer) side, 2 acyl side, 3 side chain; on linkers, the order of the positions; unused ones are H or OH. Bridge positions count the residues as written; N and C are the ends. Square brackets hold non-standard residues; d marks the D form. Peptide text beside a SMILES is read from it. * marks the point of attachment. ξ: configuration not given here. ΔAla(Z-3-ureido) = NC(=O)N/C=C(\N)C(=O)O; ξDab(CH2SO3H) = NC(CCNCS(=O)(=O)O)C(=O)O; X2 = NC1=NC(O)CC(C(N[*:1])C(=O)[*:2])N1; X1 = NC1=NCCC(C(N[*:1])C(=O)[*:2])N1; Heptanoyl(6-Me) = CC(C)CCCCC(=O)*; ξβ3hOrn = NCCCC(N)CC(=O)*; Orn = NCCC[CH](N)C(=O)O; Dab = NCC[CH](N)C(=O)O; Dap = NC[CH](N)C(=O)O
Potency is read from the fitted curve at half-maximal effect.

The assay relates to DFO2036. As to the kind of experiment: qHTS profiling for inhibitors of Plasmodium falciparum proliferation (AID 504749). Also: nearly all actives have a fitted effect of over 60% in size. Conditions: P. falciparum in erythrocytes, SYBR Green DNA, 72 h; series mostly up to 28.7 µM. The source says:
NIH National Institute of Allergy and Infectious Diseases [NIAID] NIH Chemical Genomics Center [NCGC] MLPCN Grant: None Assay Provider: Xinzhuan Su, NIAID NCGC Assay Overview: Plasmodium falciparum is a virulent malarial parasite that kills 1-2 million people worldwide each year. Transmitted by mosquitoes, the sporozoite form of the parasite enters the blood stream to infect hepatocytes, where they become merozoites that infect red blood cells (erythrocytes). Within erythrocytes, merozoites begin a […] cycle of growth and division, after which the parasite is released to infect new red blood cells. Gametocytes, which form within erythrocytes as well, circulate in the bloodstream and are ingested by the mosquito, thereby completing the life cycle. To profile malarial isolates for differential chemical responses and to identify inhibitors of malarial growth, an assay that measures P. falciparum growth and replication within erythrocytes was employed. This assay uses a DNA binding fluorescent dye (SYBR Green) to detect parasite DNA following cell lysis. Because mature erythrocytes lack DNA, only Plasmodium-derived DNA is detected.
NCGC Assay Protocol Summary: The SYBR Green viability assay was adapted from a method described previously (Plouffe et al., 2008). For screening 3 ul culture medium was dispensed into 1536 well black clear bottom plates (Aurora Biotechnologies) using a Multidrop Combi (Thermo Fisher Scientific Inc.), 23 nL compounds in DMSO were added by a pin tool (Kalypsys), and 5 ul of erythrocytes infected with P. falciparum (0.3% parasitemia, 2.5% hematocrit final concentration) were added. The plates were incubated at 37 C in a humidified incubator in 5% CO2 for 72 h, and 2 ul lysis buffer (20 mM Tris HCl, 10 mM EDTA, 0.16% saponin, 1.6% triton X, 10X SYBR Green I supplied as 10,000X […] by Invitrogen) was added to each well. The plates were mixed for 25 sec with gentle shaking and incubated overnight at room temperature in the dark. The following morning, fluorescence intensity at 485(14) nm excitation and 535(25) nm emission wavelengths was measured on an EnVision (Perkin Elmer) plate reader. Plate reads were normalized relative to the control inhibitor (0.29 uM artemisinin) and vehicle (DMSO) wells present on each plate and then corrected by an algorithm using vehicle-only control plates at the beginning and end of the compound plate stack.
For orientation: In qHTS, concentration-response curves come from the screen itself.
Take `NC(=O)CCC1NC(=O)C(Cc2ccccc2)NC(=O)C(Cc2ccc(O)cc2)NC(=O)CCSSCC(C(=O)N2CCCC2C(=O)NC(CCCN=C(N)N)C(=O)NCC(N)=O)NC(=O)C(CC(N)=O)NC1=O` (stereo not drawn): the Potency entry was “inactive”.
For `CC(C)C[C@H](NC(=O)[C@@H](Cc1c[nH]c2ccccc12)NC(=O)[C@@H](Cc1ccc(O)cc1)NC(=O)[C@@H](CO)NC(=O)[C@@H](Cc1c[nH]c2ccccc12)NC(=O)C(Cc1cnc[nH]1)NC(=O)C1CCC(=O)N1)C(=O)N[C@@H](CCCN=C(N)N)C(=O)N1CCC[C@@H]1C(=O)NCC(N)=O` (stereo partly drawn), the Potency entry was “inactive”.
Turning to `CCC(Oc1ccccc1)C(=O)NC1C(=O)N2C1SC(C)(C)C2C(=O)O` (stereo not drawn), the Potency result is “inactive”.
Take `CC1(C)C(/C=C/C=C/C=C/C=C2\N(CCCCS(=O)(=O)O)c3ccc4ccccc4c3C2(C)C)=[N+](CCCCS(=O)(=O)[O-])c2ccc3ccccc3c21`: the Potency result was “inactive”.
As for `C=CC1=C(C(=O)O)N2C(=O)[C@@H](NC(=O)C(N=O)c3csc(N)n3)[C@H]2SC1` (stereo partly drawn), the Potency result was “inactive”.
Turning to `CNCC(=O)NC(CCCN=C(N)N)C(=O)NC(C(=O)NC(Cc1ccc(O)cc1)C(=O)NC(C(=O)NC(Cc1cnc[nH]1)C(=O)N1CCCC1C(=O)NC(C)C(=O)O)C(C)C)C(C)C` (stereo not drawn), the Potency result was “inactive”.
For the molecule `CCOC(=O)C(CS)NCCN[C@@H](CS)C(=O)OCC` (stereo partly drawn), the Potency entry is “inactive”.
On to `CCC1NC(=O)C(NC(=O)c2ncccc2O)C(C)OC(=O)C(c2ccccc2)NC(=O)C2CC(=O)CCN2C(=O)C(Cc2ccccc2)N(C)C(=O)C2CCCN2C1=O` (stereo not drawn), for which the Potency entry is “inactive”.
As for `CCC(C)C1NC(=O)C(Cc2ccc(O)cc2)NC(=O)C(N)CSSCC(C(=O)N2CCCC2C(=O)NC(CC(C)C)C(=O)NCC(N)=O)NC(=O)C(CC(N)=O)NC(=O)C(CCC(N)=O)NC1=O` (stereo not drawn), the Potency result was “inactive”.
Then `CC(=O)OCC1=C(C(=O)O)N2C(=O)C(NC(=O)Cc3ccccc3)C2SC1` (stereo not drawn), with “inactive”; and `O=C(OCC1OC(OC(=O)c2cc(O)c(O)c(OC(=O)c3cc(O)c(O)c(O)c3)c2)[C@@H](OC(=O)c2cc(O)c(O)c(OC(=O)c3cc(O)c(O)c(O)c3)c2)C(OC(=O)c2cc(O)c(O)c(OC(=O)c3cc(O)c(O)c(O)c3)c2)C1OC(=O)c1cc(O)c(O)c(OC(=O)c2cc(O)c(O)c(O)c2)c1)c1cc(O)c(O)c(OC(=O)c2cc(O)c(O)c(O)c2)c1` (stereo partly drawn), with 2.24 µM (active); and `CCC(C)C1NC(=O)C(CCNCS(=O)(=O)O)NC(=O)C(NC(=O)C(CCNCS(=O)(=O)O)NC(=O)C(NC(=O)C(CCNCS(=O)(=O)O)NC(=O)CCCCC(C)C)C(C)O)CCNC(=O)C(C(C)O)NC(=O)C(CCNCS(=O)(=O)O)NC(=O)C(CCNCS(=O)(=O)O)NC(=O)C(C(C)CC)NC1=O` (stereo not drawn) ({Heptanoyl(6-Me)}-[ξDab(CH2SO3H)]T[ξDab(CH2SO3H)][Dab][ξDab(CH2SO3H)]II[ξDab(CH2SO3H)][ξDab(CH2SO3H)]T; lactam 4-C; configuration not given here), with “inactive”.
In the case of `O=C(O)c1ccccc1-c1c2cc(Br)c(=O)c(Br)c-2oc2c(Br)c(O)c(Br)cc12`, the Potency result is “inactive”.
On to `CC(C)C(NC(=O)C(CC(=O)O)NC(=O)C(CCCCN)NC(=O)C(N)CCCN=C(N)N)C(=O)NC(Cc1ccc(O)cc1)C(=O)O` (stereo not drawn) (H-RKDVY-OH; configuration not given here), for which the Potency result is “inactive”.
For the molecule `NCCCC(N)CC(=O)NCC1NC(=O)C(CO)NC(=O)C(N)CNC(=O)C(C2CCN=C(N)N2)NC(=O)/C(=C/NC(N)=O)NC1=O` (stereo not drawn) (H-[Dap]S[Dap](ξβ3hOrn)[ΔAla(Z-3-ureido)][X1]; lactam 1-C; configuration not given here), the Potency result is “inactive”.
For the molecule `O=C1/C(=C\c2cccs2)CCC/C1=C/c1cccs1`, the Potency result is “inactive”.
Then `CC(N)C(=O)NCC(=O)NC1CSSCC(C(=O)O)NC(=O)C(CO)NC(=O)C(C(C)O)NC(=O)C(Cc2ccccc2)NC(=O)C(C(C)O)NC(=O)C(CCCCN)NC(=O)C(Cc2c[nH]c3ccccc23)NC(=O)C(Cc2ccccc2)NC(=O)C(Cc2ccccc2)NC(=O)C(CC(N)=O)NC(=O)C(CCCCN)NC1=O` (stereo not drawn), with “inactive”.
Take `Cn1cc(O)nc1NC(=O)Nc1cccc(Cl)c1`: the Potency entry was “inactive”.
Then `COc1ccc(-c2nc3ccc(C4=C(C)CC(=O)NN4)cc3[nH]2)cc1`, with “inactive”; and `CC(C)CC1NC(=O)C(CCCN)NC(=O)C(C(C)C)NC(=O)C2CCCN2C(=O)C(Cc2ccccc2)NC(=O)C(CC(C)C)NC(=O)C(CCCN)NC(=O)C(C(C)C)NC(=O)C2CCCN2C(=O)C(Cc2ccccc2)NC1=O` (stereo not drawn) (cyclo(FPV[Orn]LFPV[Orn]L); configuration not given here), with 0.0028 µM (active); and `CC(=O)OCC(=O)[C@@]1(O)CCC2C3CCC4=CC(=O)CC[C@]4(C)C3=CC[C@@]21C` (stereo partly drawn), with “inactive”.
`CC(C)CC(NC(=O)C(COC(C)(C)C)NC(=O)C(Cc1ccc(O)cc1)NC(=O)C(CO)NC(=O)C(Cc1c[nH]c2ccccc12)NC(=O)C(Cc1cnc[nH]1)NC(=O)C1CCC(=O)N1)C(=O)NC(CCCN=C(N)N)C(=O)N1CCCC1C(=O)NNC(N)=O` (stereo not drawn): the Potency entry is “inactive”.
Take `NCCCC(N)CC(=O)NC1CNC(=O)C(C2CC(O)N=C(N)N2)NC(=O)/C(=C/NC(N)=O)NC(=O)C(CO)NC(=O)C(CO)NC1=O` (stereo not drawn) (ξβ3hOrn-[Dap]SS[ΔAla(Z-3-ureido)][X2]; lactam 1-C; configuration not given here): the Potency result was “inactive”.
